# Reference: PubChem BioAssay AID1852 (Sanford-Burnham Center for Chemical Genomics, 2009)
# Hit rate of the full screen: of about 2,500 compounds, about 1,100 (44%) were called active. So high a share suggests a set chosen from earlier hits. The list shows a part of the results. Values without a mark were called inactive.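 Rule for the calls: active = inhibition above 50% at 4 µM in the single-point screen; inactive = inhibition of 50% or less.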
# Experiment: blockers of TNF-a NF-kB luciferase induction – cell-based, HEK293T NF-kB-Luc, luminescence, selectivity assay for NOD1/NOD2 signaling inhibitor project, primary screen (AID 1852)
# Conditions: TNF-a induced, 14 h, at 4 µM, hits give high values
row,Compound,inhibition
1,C=C1C(=O)O[C@H]2C[C@@H](C)[C@@H]3C=CC(=O)[C@@]3(C)C[C@H]12,108% (active)
2,C=C(C=O)CC1CC(O)[C@]2(C)OC3CC4OC5C[C@]6(C)O[C@]7(C)CCC8OC9C[C@]%10(C)OC%11C(C)=CC(=O)OC%11CC%10OC9C[C@@H](C)C8OC7CC6O[C@]5(C)CC5OC5C4OC3CC2O1 (stereo partly drawn),80.4% (active)
3,COC1CC(OC2CCC3(C)C(CCC4C3CCC3(C)C(C5=CC(=O)OC5)C(OC(C)=O)CC43O)C2)OC(C)C1OC1OC(COC2OC(CO)C(O)C(O)C2O)C(O)C(O)C1O (stereo not drawn),94.7% (active)
4,C=C1C(=O)O[C@@H]2C[C@@H](C)[C@@H]3C=CC(=O)[C@@]3(C)[C@@H](O)[C@H]12,104% (active)
5,O=C1C(=O)c2ccccc2-c2ccccc21,104% (active)
6,COc1ccc(-n2c(O)c(/C=C3\C=Nc4ccc(Br)cc43)c(=O)[nH]c2=O)cc1,23.8%
7,COC(=O)[C@]12OC[C@]34C([C@@H](O)[C@@H]1O)[C@]1(C)CC(=O)C(O)=C(C)[C@@H]1C[C@H]3OC(=O)[C@H](O)[C@@H]24 (stereo partly drawn),76.8% (active)
8,C=C1C(=O)O[C@@H]2C[C@@H](C)[C@@H]3C=CC(=O)[C@@]3(C)[C@@H](OC(=O)CC(=O)O[C@H]3[C@@H]4C(=C)C(=O)O[C@@H]4C[C@@H](C)[C@@H]4C=CC(=O)[C@]43C)[C@H]12,103% (active)
9,COc1ccc(-c2cc(-c3ccccc3)[n+](C)c(-c3ccccc3)c2)cc1,46.4%
10,CC(=O)OC[C@]12CCC(C)=C[C@H]1O[C@@H]1[C@H](O)[C@@H](OC(C)=O)[C@@]2(C)[C@]12CO2,102% (active)
11,CN1C2CCC1/C(=C/c1ccccn1)C(=O)/C2=C\c1ccccn1,102% (active)
12,O=C1NC(=O)N(Cc2ccccc2)C(=O)/C1=C/C=C/c1ccco1,36.6%
13,C[C@@H]1O[C@@H](O[C@H]2C[C@@H](O)[C@]3(CO)[C@H]4[C@H](O)C[C@]5(C)[C@@H](C6=CC(=O)OC6)CC[C@]5(O)[C@@H]4CC[C@]3(O)C2)[C@H](O)[C@H](O)[C@H]1O,106% (active)
14,O=C(c1ccc(Cl)cc1)C1CCCN(Cc2cccc3ncccc23)C1 (stereo not drawn),29.9%
15,CC(C)CC(NC(=O)CCCNC(=O)CCC(=O)OC1O[C@H]2OC3(C)CC[C@H]4[C@H](C)CCC(C1C)C24OO3)C(=O)O (stereo partly drawn),55.3% (active)
16,O=c1[nH]c(=O)n(-c2ccccc2F)c(O)c1/C=C1\C=Nc2ccccc21,14.8%
17,CC(C)(C)c1ccc(CSc2cnn(C(C)(C)C)c(=O)c2Cl)cc1,48.3%
18,COc1ccc(Oc2cc(NC(=O)c3nn(C)cc3[N+](=O)[O-])cc([N+](=O)[O-])c2)cc1,61.5% (active)
19,CCCCN=C[C@]12CCC(O)CC1(O)CCC1[C@@H]2CC[C@]2(C)[C@H](C3C=CC(=O)O3)CCC12O (stereo partly drawn),92.1% (active)
20,Cc1cc(C)cc(N2C(=O)NC(=O)/C(=C/c3cccn3-c3ccc(Cl)cc3)C2=O)c1,-24%
21,Cc1ccc(N2C(=O)NC(=O)/C(=C\C=C\c3ccco3)C2=O)cc1,9.7%
22,Cc1nc2c(=O)n(C)c(=O)nc-2n(C)n1,99.4% (active)
23,CC(C)[C@H]1C(=O)O[C@H](C(C)C)C(=O)N(C)[C@@H](C(C)C)C(=O)O[C@H](C(C)C)C(=O)N(C)[C@@H](C(C)C)C(=O)O[C@H](C(C)C)C(=O)N1C,90.7% (active)
